The results in this text go back to PubChem BioAssay.

Activity calls are given as the source filed them.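 Rule for the calls, unless noted: active = NADPH fluorescence slope more negative than the mean of all samples by about 3 SD, 99.7% confidence; inactive = the rest.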

Test [1] can be described thus: inhibitors of TNFa-induced NFkB p65 translocation, primary screen, imaging, HUVEC, MLSMR starter and 10KST1 sets (AID 438;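 active = inhibition above 20% together with a positive visual image hit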;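 note: compound added about 3h40 before a 20 min TNFalpha stimulation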;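 for inhibition: signal is the nuclear over cytoplasmic p65 intensity ratio per well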). To be noted: HUVEC TNFa-induced p65 nuclear translocation; cell count: measured here: nuclei count (cytotoxicity indicator), at 2.08 µM; inhibition: at 2 µM, stronger effect = higher value, 0% TNFa-plus-vehicle, 100% no-TNFa wells.
Test [2] in a line: reduction of polyQ htt aggregates in cells – imaging, exon1htt(103Q)mCFP cells, high-content imaging, primary screen (AID 483;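 active = visual image review flags a hit and inhibition of aggregation exceeds 20%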;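 note: compound exposure lasted 3 days before fixation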;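 for nuclei count: percent of the per-plate median nuclei count of sample wells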). To be noted: exon1htt(103Q)mCFP cell line, aggregate imaging, at 2 µM; inhibition of aggregation: stronger effect = higher value; nuclei count: measured here: cell count, toxicity.
Test [3] can be described thus: endothelial E-selectin expression blockers – imaging, HUVEC, immunofluorescence, MLSMR starter and 10KST1 sets, primary screen (AID 487;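 active = visually confirmed hit in the image check and inhibition above 20%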;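 for inhibition: signal is fraction of cell area covered by stained E-selectin grains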;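 for nuclei count: 100% = median nuclei count of all wells on the same plate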). To be noted: HUVEC TNFalpha-induced E-selectin immunofluorescence imaging, at 2 µM; inhibition: stronger effect = higher value; nuclei count: measured here: cell number, toxicity.
Test [4] is described as follows: Primary imaging screen for DUSP6 inhibitors that restore phospho-Erk in transfected HeLa cells, chemical complementation (AID 609;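 active = compounds giving at least 50% inhibition in the cell-based MKP-3 phosphatase rescue imaging test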;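 for inhibition: phospho-Erk level distribution per well compared with pooled transfected vehicle control wells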). To be noted: HeLa MKP-3 transfected, phospho-Erk imaging KS statistic, at 10 µM, cells stimulated with TPA for 15 min.
Test [5] addresses Dual specificity protein phosphatase 6 (Homo sapiens) (UniProt Q16828). Described as above. To be noted: HeLa MKP-3 transfected, phospho-Erk imaging KS statistic; at 10 µM; stronger effect = higher value; cells stimulated with TPA for 15 min.
Test [6] deals with Voltage-gated potassium channel subunit beta-2 (Rattus norvegicus) (UniProt P62483). Kind of test: inhibitors of rat Kvbeta2 reductase activity – biochemical, NADPH fluorescence, primary screen (AID 622;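 active = fluorescence slope higher than the sample average by over 3 SD, cut at about -0.22 in these data, passing the limit was not always enough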;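 note: slope of raw intensity against log time taken from 70 to 1610 s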). To be noted: recombinant KvBeta, 4-cyanobenzaldehyde reduction, at 10 µM, stronger effect = higher value.
Sequence of Voltage-gated potassium channel subunit beta-2 (Rattus norvegicus) (P62483 whole entry, looked up): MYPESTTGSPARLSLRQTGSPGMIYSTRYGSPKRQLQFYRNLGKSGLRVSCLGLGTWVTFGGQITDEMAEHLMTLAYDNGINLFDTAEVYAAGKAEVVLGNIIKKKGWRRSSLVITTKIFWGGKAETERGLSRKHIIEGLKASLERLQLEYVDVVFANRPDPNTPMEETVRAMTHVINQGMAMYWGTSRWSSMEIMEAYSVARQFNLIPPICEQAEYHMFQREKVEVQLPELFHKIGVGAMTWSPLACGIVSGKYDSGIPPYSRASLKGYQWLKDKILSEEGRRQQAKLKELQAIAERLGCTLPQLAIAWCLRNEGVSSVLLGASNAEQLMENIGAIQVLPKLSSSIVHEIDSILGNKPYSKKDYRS
Test [7] shares this target. Kind of test: enhancers of rat Kvbeta2 NADPH turnover – biochemical, NADPH fluorescence, primary screen (AID 623).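 Note: fluorescence intensity change per second fitted from 20 to 320 s.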 To be noted: Recombinant KvBeta, NADPH fluorescence decrease slope, 10 min; at 10 µM; stronger effect = lower value.
In test [8] the target is Muscarinic acetylcholine receptor M4 (Homo sapiens) (UniProt P08173). The experiment in a line: M4-linked GIRK flux change, two-sided – cell-based, HEK293 M4/GIRK, thallium flux, BTC-AM, M4 allosteric agonist project, primary screen (AID 625;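 active = fluorescence slope after compound addition differing from the mean of all tested samples at 99.7% confidence, mostly higher but some lower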;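 note: thallium influx through GIRK channels coupled to M4 in HEK293 cells with BTC-AM dye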). To be noted: at 10 µM, actives lie on both sides.
Sequence of Muscarinic acetylcholine receptor M4 (Homo sapiens) (P08173 whole entry, looked up): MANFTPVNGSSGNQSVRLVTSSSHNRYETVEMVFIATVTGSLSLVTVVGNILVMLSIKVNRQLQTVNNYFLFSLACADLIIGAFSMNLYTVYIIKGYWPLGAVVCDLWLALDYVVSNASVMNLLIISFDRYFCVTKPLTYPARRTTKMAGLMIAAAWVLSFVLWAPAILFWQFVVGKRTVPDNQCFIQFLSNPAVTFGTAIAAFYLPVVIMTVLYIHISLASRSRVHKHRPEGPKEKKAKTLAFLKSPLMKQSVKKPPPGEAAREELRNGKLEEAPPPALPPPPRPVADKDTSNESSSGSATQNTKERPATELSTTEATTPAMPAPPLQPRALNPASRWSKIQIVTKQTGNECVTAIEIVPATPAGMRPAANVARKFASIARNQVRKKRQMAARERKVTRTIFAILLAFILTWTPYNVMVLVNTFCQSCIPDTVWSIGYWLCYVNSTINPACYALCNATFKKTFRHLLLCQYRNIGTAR
The nature of test [9]: inhibitors of larval lipid processing in zebrafish, primary screen, whole organism, PED6 fluorescence, gall bladder and intestine (AID 686;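 active = a full or partial loss of lipid-probe fluorescence in the fish gall bladder, intestine or both, judged by eye; inactive = no fluorescence loss, or compound toxic to the fish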;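 note: larvae 5 to 7 days old with five fish per well; signal comes from phospholipase A2 cleavage of quenched PED6 carried via bile; overnight exposure to compound and PED6 before scoring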). To be noted: Zebrafish larvae PED6 lipid processing, fluorescence scoring; screened at 20 µM (by protocol).
The nature of test [10]: loss of swimming-algae plug formation – whole organism, Chlamydomonas reinhardtii, WT vs cilia-less mutant, absorbance, 96-well, primary screen (AID 463189;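 active = inhibition at or above 50% relative to wild type and mutant plate controls; inactive = inhibition below 50%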;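 note: 0% = wild type cc124 cells in DMSO and 100% = ciliumless bld1 mutant cells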). To be noted: Chlamydomonas reinhardtii gravitaxis, OD600 absorbance, 2 days; at 10 µM; stronger effect = higher value.
Test [11] in a line: blockers of RIG-like receptor reporter activation – cell-based, Sendai virus stimulus, luciferase, 10K MLSCN set, TLR/RLR signaling modifier project, primary screen (AID 602276;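 active = inhibition at or above 50% at 10 µM; inactive = inhibition below 50%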;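 note: firefly luciferase from ISG56 promoter only with Renilla not read in this screen; 0% = Sendai virus plus DMSO and 100% = medium plus DMSO without virus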). To be noted: HEK293 RL24 IRF3 luciferase reporter, at 10 µM, stronger effect = higher value. Background: A reporter such as luciferase makes a cellular process visible.
Test [12] in a line: TLR3 IRF3 reporter activation blockers – cell-based, poly I:C stimulus, luciferase, 10K MLSCN set, primary screen (AID 602277;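 active = inhibition of the reporter signal at or above 50%; inactive = inhibition below 50%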). To be noted: HEK293-TLR3 RL24 IRF3 luciferase reporter, at 10 µM, stronger effect = higher value.
Where [13] appears, read: measured here: cell density z-score.
[14] abbreviates: measured here: nuclear c-Myc green intensity z-score.
The mark [15] stands for this setting: measured here: nuclear pErk red intensity z-score, stronger effect = higher value.

Sequence of Dual specificity protein phosphatase 6 (Homo sapiens) (Q16828 whole entry, looked up): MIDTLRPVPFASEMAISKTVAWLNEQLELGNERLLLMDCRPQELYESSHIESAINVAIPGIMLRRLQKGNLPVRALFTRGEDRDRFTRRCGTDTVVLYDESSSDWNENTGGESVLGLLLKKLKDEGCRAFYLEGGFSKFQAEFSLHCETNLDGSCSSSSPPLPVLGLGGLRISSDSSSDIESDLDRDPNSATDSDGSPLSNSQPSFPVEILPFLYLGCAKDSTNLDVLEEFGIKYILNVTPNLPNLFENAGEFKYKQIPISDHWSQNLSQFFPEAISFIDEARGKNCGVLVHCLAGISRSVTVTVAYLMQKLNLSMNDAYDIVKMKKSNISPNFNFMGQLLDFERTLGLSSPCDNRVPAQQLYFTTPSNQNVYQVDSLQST

The term inhibition denotes the drop in the measured response relative to a control, in per cent. `Fc1ccc(-c2cnc[nH]2)cc1`: the cell count in [1] stood at 501. For the same compound, the inhibition is 0.1% (inactive) in test [1]; -88.1% (inactive) in [3]; 3.42% (inactive) in [5]; -0.515% (inactive) in test [10]; -22.9% (inactive) in test [11]; -37.6% (inactive) in test [12]. For the same compound, the inhibition of aggregation in [2] is -41% (inactive). Further, the nuclei count in [2] was 64.4%; in [3], 109%. Also, the z-score in test [4] (setting [13]) is -1.11; in [4] (setting [14]) it was 0.681; in [4] (setting [15]) it was -1.47. Further, the fluorescence slope was -0.513 (inactive) in test [6] and 0.00534 (inactive) in test [8]. The NADPH fluorescence slope in [7] was -9.6e-05 (inactive). The result in [9] was inactive.

Consider `COc1ccccc1C1C(C#N)=C(N)Oc2cc(C)n(Cc3ccccn3)c(=O)c21` (configuration not stated), for which the cell count in [1] is 679. The inhibition was -2.4% (inactive) in test [1]; -46.2% (inactive) in test [3]; 0.671% (inactive) in test [5]; 7.42% (inactive) in test [10]; -7.32% (inactive) in test [11]; 4.86% (inactive) in test [12]. Moreover, the inhibition of aggregation in test [2] is 12% (inactive). The values for the nuclei count in test [2] and in test [3] were 99.3% and 122%, respectively. The z-score in test [4] (setting [13]) was 0.97; in [4] (setting [14]) it was -0.155; in test [4] (setting [15]), -0.154. The fluorescence slope in [6] is -0.453 (inactive); in test [8], 0.00473 (inactive). In [7], the NADPH fluorescence slope is -3.2e-05 (inactive). Also, the result in [9] was inactive.

As for `Nn1c(SCC(=O)Nc2ccc3c(c2)OCCO3)nnc1C(F)(F)F`, in test [1], the cell count was determined as 598. Further, the inhibition in test [1] is 0% (inactive); in test [3], -26.1% (inactive); in test [5] it was 10.9% (inactive); in [10], 11.3% (inactive); in [11], 12.4% (inactive); in [12], 21.3% (inactive). Further, the inhibition of aggregation in [2] is -32.9% (inactive). Further, the results for the nuclei count in test [2] and in test [3] were 105% and 110%, respectively. Further, the z-score is 0.295 in test [4] (setting [13]), -0.513 in [4] (setting [14]) and -1.34 in [4] (setting [15]). The fluorescence slope is -0.426 (inactive) in test [6] and 0.00501 (inactive) in test [8]. Further, the NADPH fluorescence slope in test [7] is -5.4e-05 (inactive). In [9], the result was inactive.

As to `COc1cccc(N2C(=O)C(O)=C(C(C)=O)C2c2ccc(OC)c(OC)c2)c1` (configuration not stated), the cell count in test [1] came out at 652. Also, the inhibition in test [1] is -3.8% (inactive); in test [3] it was 34% (inactive); in test [5], 2.46% (inactive); in [10] it was -2.64% (inactive); in [11], 5.42% (inactive); in test [12] it was -0.11% (inactive). The inhibition of aggregation in test [2] was 14% (inactive). The values for the nuclei count in [2] and in [3] were 104% and 106%, respectively. Moreover, the z-score is -1.18 in test [4] (setting [13]), -0.212 in test [4] (setting [14]) and 0.653 in test [4] (setting [15]). In addition, the fluorescence slope in test [6] is -0.453 (inactive); in [8] it was 0.00642 (inactive). The NADPH fluorescence slope in test [7] was -6.1e-06 (inactive). Moreover, the compound was called inactive in test [9].

Consider `c1ccc(CN2CCN(c3ncnc4c3[nH]c3ccccc34)CC2)cc1`, for which, in test [1], the cell count amounted to 599. Also, the inhibition in [1] was -13.1% (inactive); in test [3], -47.4% (inactive); in [5] it was 13.4% (inactive); in test [10], 21.2% (inactive); in test [11] it was 1.57% (inactive); in test [12], -46.7% (inactive). Moreover, the inhibition of aggregation in [2] is 10.3% (inactive). For the same compound, the nuclei count in [2] stood at 94.4%; in test [3], 137%. In addition, the z-score in test [4] (setting [13]) is 0.378; in [4] (setting [14]) it was -1.18; in test [4] (setting [15]), -0.208. Also, the results for the fluorescence slope in test [6] and in test [8] were -0.381 (inactive) and 0.00594 (inactive), respectively. Moreover, the NADPH fluorescence slope in test [7] was -2.8e-05 (inactive). Moreover, the outcome in test [9] is “active; weak signal in intestine only”.

With `COc1ccc(C2(CN(C(C)=O)C(C)=O)CCCC2)cc1OC`, in test [1], the cell count came to 676. For the same compound, the inhibition is -6.2% (inactive) in test [1]; -28.3% (inactive) in [3]; 1.98% (inactive) in [5]; -15.3% (inactive) in test [10]; 1.22% (inactive) in test [11]; 7.89% (inactive) in test [12]. The inhibition of aggregation in test [2] is 6.8% (inactive). Also, the nuclei count in test [2] stood at 109%; in test [3], 139%. Also, the z-score in [4] (setting [13]) is -0.215; in [4] (setting [14]) it was 1.01; in test [4] (setting [15]), -1.44. Moreover, the fluorescence slope in [6] is -0.504 (inactive); in [8], 0.00396 (inactive). Moreover, the NADPH fluorescence slope in [7] was -6.2e-05 (inactive). In addition, the call in test [9] was inactive.
